From PubChem BioAssay AID1220 (Sanford-Burnham Center for Chemical Genomics, 2008)
Hit rate of the full screen: of about 190,000 compounds, about 1,300 (0.68%) were called active. The list comes from a sample in which actives are over-represented; it also holds similar structures and randomly drawn compounds. A number with no mark means an inactive call. No stated cut-off is given here; in the data, active means inhibition above about 50%; inactive means the rest.

Biological target: Mannose-6-phosphate isomerase (Homo sapiens) (UniProt P34949)
Assay: human PMI inhibitors, high substrate, primary screen, biochemical, fluorescence intensity, high mannose 6-phosphate (AID 1220)
Conditions: recombinant PMI enzyme, coupled fluorescence intensity; at 20 µM; stronger effect = higher value

Chain of Mannose-6-phosphate isomerase (Homo sapiens) (P34949 whole entry, looked up): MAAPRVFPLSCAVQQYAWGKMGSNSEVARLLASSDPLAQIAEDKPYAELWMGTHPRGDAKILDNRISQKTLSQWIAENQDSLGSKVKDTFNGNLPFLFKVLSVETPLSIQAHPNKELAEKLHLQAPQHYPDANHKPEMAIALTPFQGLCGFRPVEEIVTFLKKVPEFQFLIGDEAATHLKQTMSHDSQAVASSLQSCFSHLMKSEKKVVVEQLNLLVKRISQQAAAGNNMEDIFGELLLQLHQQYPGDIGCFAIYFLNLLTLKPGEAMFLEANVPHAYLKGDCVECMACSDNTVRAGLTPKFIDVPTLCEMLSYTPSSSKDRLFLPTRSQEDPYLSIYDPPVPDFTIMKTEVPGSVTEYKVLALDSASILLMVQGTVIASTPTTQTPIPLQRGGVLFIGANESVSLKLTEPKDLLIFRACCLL

| Compound | inhibition |
| --- | --- |
| COc1ccc(OC)c(N=c2ssnc2Cl)c1 | 67.4% (active) |
| CC(=O)N1CCCN(Cc2cn(-c3ccc(C)cc3)nc2-c2cccc(C)c2)CC1 | 9.1% |
| CC1(C)Cc2ccccc2/C(=C/C(=O)N2CCCCCC2)N1 | -22.6% |
| Cc1onc(-c2c(Cl)cccc2Cl)c1C(=O)NCCCN1CCOCC1 | -0.3% |
| COc1ccc(C(=O)/C=C(\C)Nc2ccc3c(c2)OCO3)cc1 | 33.7% |
| CCOc1cc(/C=N/NC(=O)COc2ccc(Cl)cc2)ccc1OS(=O)(=O)c1ccccc1 | -94.4% |
| Cc1nnc(SCC(=O)NC2CCS(=O)(=O)C2)n1-c1ccccc1 (stereo not drawn) | -3.2% |
| COc1cccc(CN2CCN(Cc3cc(OC)c(OC)cc3[N+](=O)[O-])CC2)c1 | 53.2% (active) |
| CCOc1cc(N2CCOCC2)c(OCC)cc1NC(C)C(=O)N1CCC(C)CC1 (stereo not drawn) | 59.1% (active) |
| COc1ccc(Cn2c(SCc3ccc(C)cc3)nc3cc(OC)c(OC)cc3c2=N)cc1Cl | 1.9% |
| O=C(O)C1=C[C@@H](c2ccc3c(c2)OCO3)C[C@@H](OCc2ccc(CO)cc2)O1 | 4.3% |
| O=C1ON=C(c2ccccc2)/C1=C/c1ccc(-c2ccccc2[N+](=O)[O-])o1 | -11% |
| Cc1c(NC(=O)C2CCCO2)cccc1[N+](=O)[O-] (stereo not drawn) | 0.2% |
| COc1ccc(CCN(C)CCCN2CC(c3ccccc3)CC2=O)cc1OC (stereo not drawn) | -9.7% |
| NS(=O)(=O)c1ccc(CCNC(=O)COC(=O)/C=C/c2ccc(Cl)cc2)cc1 | 0.2% |
| Cc1cc(=O)n(C)c2ccccc12 | -8.5% |
| Oc1ccc2c(c1)C1CCCC1(N1CCOCC1)O2 (stereo not drawn) | 24.6% |
| CCOC(=O)N1CCN(c2cc(N(C)CCO)c([N+](=O)[O-])c3nonc23)CC1 | 55.5% (active) |
| COc1cc(N=c2ssnc2Cl)cc(OC)c1 | 27.3% |
| S=C(NCCc1ccccc1)Nc1cccc2cnccc12 | 57.3% (active) |
| Brc1ccc(C2=Nc3cccc4cccc(c34)N2)o1 | 12.1% |
| Cc1ccc(OS(=O)Nc2cccc3nccnc23)cc1 (stereo not drawn) | 5.5% |
| CCCCCCNC(=O)Nc1ccccc1 | 0.8% |
| O=C(COC(=O)c1cc2c(s1)CCCC2)Nc1ccc(Cl)cn1 | 4.6% |

| Compound | inhibition |
| --- | --- |
| O=C(N/C(=C\c1ccco1)C(=O)N1CCCC1)c1cccs1 | 8.5% |
| COc1ccc(N2CCN(CC(=O)Nc3sccc3C#N)CC2)cc1 | 18.8% |
| Cc1nc2ccc(NC(=O)c3cc(S(=O)(=O)N4CCOCC4)ccc3C)cc2s1 | 5.6% |
| COC(=O)c1ccc(C(=O)Nc2ccc(N)cc2N)cc1 | 50.3% (active) |
| CCn1c(N)nc2c1c(=O)n(C)c(=O)n2C | -1.8% |
| O=[N+]([O-])c1cc([N+](=O)[O-])c2c(=Nc3ccccc3)n(-c3ccccc3)n(O)c2c1 | 52.9% (active) |
| Cc1ccc(NCN2C(=O)C3C4C=CC(C4)C3C2=O)cc1 (stereo not drawn) | 16.9% |
| Nc1nc(SCC(=O)NCc2ccccc2)[nH]c(=O)c1NC(=O)c1ccccc1F | 9.7% |
| Cc1cccc(C)c1N(CC(=O)N1CCN(c2ccccc2F)CC1)S(C)(=O)=O | 1.2% |
| O=C(Nc1ccc([N+](=O)[O-])cc1)C1C(c2ccccc2)=C1c1ccccc1 | 1.6% |
| CC(=O)c1cc(N2CCOCC2)ccc1[N+](=O)[O-] | 2.8% |
| Cc1ccc(S(=O)(=O)/N=C(\c2ccccc2)N(C)S(=O)(=O)c2ccccc2)cc1 | -11.9% |
| N#CCSc1nc2sc3c(c2c(=O)n1C1CCCCC1)CCCC3 | 52.4% (active) |
| CCCN1CCN(CCCNC(=O)CCNC(=O)Cn2ccc3ccccc3c2=O)CC1 | -3.5% |
| Cc1nccn1Cc1cccc2ccccc12 | -0.7% |
| COc1ccc2nc(N)sc2c1 | -1.6% |
| CSc1nc2c(c(=O)n1C)SC(C)C2 (stereo not drawn) | 4.1% |
| O=C(CN1N=C(c2ccc(Cl)cc2)CCC1=O)NCc1cccs1 | 59.2% (active) |
| O=[N+]([O-])c1ccc(Cc2ccncc2)cc1 | -1.9% |
| COC(=O)C1=C(C)NC(C)=C(C(=O)OC)C1c1ccc(-c2cc(Cl)ccc2Cl)o1 | -1.9% |
| COc1ccc2nc(NC(=O)Nc3ccccc3)sc2c1 | 15.5% |
| CCC(NC(=O)C1CCC1)c1ccc(C)cc1 (stereo not drawn) | 3.8% |
| CCOC(=O)c1cnc2ccc(OC)cc2c1NCc1ccccc1 | 27.2% |
| COc1ccccc1NC(=O)c1cnc2c(-c3ccccc3)c(C)nn2c1C | 8.9% |

| Compound | inhibition |
| --- | --- |
| CC12CC(NC(=O)N1c1cccc(C(=O)N3CCN(c4ccccn4)CC3)c1)c1ccccc1O2 (stereo not drawn) | -3.4% |
| CC(C)OCCCNc1ncc2c(n1)CC(c1cccs1)CC2=O (stereo not drawn) | 61.9% (active) |
| Cc1cc(Cl)ccc1Oc1ccc(C(N)=O)cc1[N+](=O)[O-] | 5.8% |
| COc1cccc(/C=N\NC(=O)C2C(=O)NCC2c2ccccc2)c1O (stereo not drawn) | -17% |
| CSc1ccc(C2NC(=O)c3c(sc4c3CCN(C)C4)N2)cc1 (stereo not drawn) | 17% |
| Cc1c(Nc2cc(N3CCCC(C)C3)c3nonc3c2[N+](=O)[O-])c(=O)n(-c2ccccc2)n1C (stereo not drawn) | 44.3% |
| CCOc1cc(CNCc2ccccn2)cc(Cl)c1OC | -0.7% |
| CCOc1cc(NC(=S)NCCCOC)c(OCC)cc1NC(=O)c1ccco1 | 50.7% (active) |
| Cc1cccc(OCC(=O)O/N=C(\N)Cc2cccs2)c1 | 0% |
| O=C(c1noc2c1CCCC2)N1CCN(c2ccccc2)CC1 | 3.6% |
| CCOc1ccccc1NC(=O)c1ccc2nccnc2c1 | 14.2% |
| CCOC(=O)c1cc2c(ccn2C)n1CC(=O)N1CCCC(C)C1 (stereo not drawn) | 7.2% |
| Cc1ccc(-n2nnnc2SCC(=O)NNC(=O)c2ccc([N+](=O)[O-])cc2)cc1 | 8.5% |
| O/N=C1/CCSc2ccccc21 | 9.7% |
| CCN(Cc1ccccc1)C(=O)CSc1nc(C)cc(C)c1C#N | 5.3% |
| O=C1C2C3C=CC(C4CC34)C2C(=O)N1/N=C/c1ccc(-c2ccc(F)cc2[N+](=O)[O-])o1 (stereo not drawn) | 14.4% |
| O=C(CNc1ccc2ccccc2c1)N/N=C/c1ccc([N+](=O)[O-])o1 | 46.2% |
| CCOC(=O)C1CCN(C(=O)c2c(C)oc3c2C(=O)c2ccccc2C3=O)CC1 | 55.2% (active) |
| O=[N+]([O-])c1cc(C(F)(F)F)ccc1NCCOc1ccccc1 | 9% |
| Oc1c(C(Nc2ccccn2)c2cccnc2)cc(Cl)c2cccnc12 (stereo not drawn) | 43.5% |
| CCOC(=O)c1oc2ccccc2c1NC(=O)COC | -10.9% |
| O=C(NC(c1ccc(Cl)cc1)c1cc(Cl)c2cccnc2c1O)c1cccnc1 (stereo not drawn) | 2.3% |
| CCn1cc(S(=O)(=O)CC(=O)Nc2ccc3c(c2)OCCO3)c2ccccc21 | 53.3% (active) |
| Cc1[nH][nH]c(=O)c1C(c1c(C)[nH][nH]c1=O)c1cn(Cc2ccccc2Cl)c2ccccc12 | 50.3% (active) |

| Compound | inhibition |
| --- | --- |
| O=C(CSc1cccc2cccc(Cl)c12)NC1=NCCS1 | 51.9% (active) |
| CCCc1n(CC)c2ccccc2[n+]1CC(O)COC1CCCCC1 (stereo not drawn) | -2.9% |
| COc1cc(CN2CCC(C(=O)N3CCN(c4ccccc4F)CC3)CC2)cc(OC)c1O | 53.7% (active) |
| Nn1c(SCc2ccccc2)nc2c(cnn2-c2ccccc2)c1=O | 4.9% |
| CC(C)c1onc(C(=O)NCc2cccs2)c1[N+](=O)[O-] | -6.7% |
| CCS(=O)c1ccccc1C(=O)O (stereo not drawn) | 9.5% |
| CCCCOC(=O)c1ccc(Nc2ccc([N+](=O)[O-])cn2)cc1 | -10.3% |
| C#CCOCCOCCOCCNc1nc(N2CCN(C(=O)[C@H](CCC(=O)O)n3cc(C(N)Cc4ccc(O)cc4)nn3)CC2)nc(N2CCN(C(=O)[C@H](CCC(=O)O)n3cc(C(N)[C@H](C)CC)nn3)CC2)n1 (stereo partly drawn) | -33.1% |
| O=C(c1cncc(Br)c1)N1CCN(c2ccc(N3CCOCC3)nn2)CC1 | 4.8% |
| O=C(N/N=C/C=C\c1ccccc1[N+](=O)[O-])c1ccccn1 | 13.1% |
| N#C/C(=C\c1ccc(N2CCOCC2)o1)c1nc2ccccc2[nH]1 | 45.8% |
| COc1cccc2c(=O)c3cccc(N)c3[nH]c12 | 65.6% (active) |
| Cc1cc(C)nc(SCCn2c(N3CCC(C)CC3)nc3c2c(=O)n(C)c(=O)n3C)n1 | 12.2% |
| COc1ccccc1-c1cc2ccccc2[nH]1 | 4.7% |
| Oc1cccc(/C=N/Nc2cc(N3CCCC3)nc(N3CCCC3)n2)c1 | 59.8% (active) |
| N#C/C(=C/c1ccc(N2CCOCC2)o1)c1nc2ccccc2[nH]1 | 38.4% |
| Cc1nc(-c2ccccc2)ccc1C(=O)O | 0.4% |
| CCC(=O)NC(c1ccc(OC)cc1)c1c(O)ccc2ccccc12 (stereo not drawn) | 44.2% |
| NC(=O)C1CCN(c2ncccc2[N+](=O)[O-])CC1 | -3.3% |
| CC1CCCCC1N1CCN(C(=O)c2cccc(F)c2)CC1 (stereo not drawn) | -10.5% |
| CCOC(=O)c1c(-c2ccccc2)csc1NC(=S)NC | 14.4% |
